Measurements reported in PubChem BioAssay (Tox21).
Where “and” joins values, the source holds several entries; their conditions need not be identical. Equal entries are not always repeated. Records with an inconclusive call do not appear. Where a call stands in place of a potency, no number is given. Calls of active or inactive are those of the source. Unless noted, calls come from the whole dose curve; as a rule, active = well fitted curve in the direction sought with a large enough effect in the repeat runs; inconclusive = weak or mixed curves; inactive = no such curve, though single readings can be large; an effect the other way counts as inactive or inconclusive.

Assays:
[1] = qHTS assay for small molecule agonists of the p53 signaling pathway (AID 651631; calls by dose curve; note: nearly all actives have a fitted effect of over 15% in size; note: potency is the fitted concentration of half-maximal effect)
How it was run: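 HCT-116 cells carrying a stable p53 response element–beta-lactamase reporter were plated, rested 5 h at 37 °C, then exposed to compound in DMSO for 16 h at 37 °C; reporter activity was read as FRET substrate fluorescence after 2 h at room temperature.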

[2] = qHTS assay for small molecules that induce genotoxicity in human embryonic kidney cells expressing luciferase-tagged ATAD5 (AID 651632); note: nearly all actives have a fitted effect of over 15% in size
How it was run: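 Concentration-response screen for ATAD5 upregulation in HEK293T luciferase reporter cells; 16 hr treatment at 37C, then luminescence after 30 min with Amplite at room temperature.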

[3] = qHTS assay for small molecule agonists of the p53 signaling pathway - cell viability (AID 651633; calls by dose curve; note: nearly all actives have a fitted effect of over 30% in size; note: potency is the fitted concentration of half-maximal effect)
How it was run: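 p53RE-bla cells, seeded at 4,000 per well and rested 5 h at 37 C/5% CO2, received compounds in DMSO for 16 h at 37 C. CellTiter-Glo was then added, and luminescence was read after 30 min at room temperature to gauge cytotoxicity.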

[4] = qHTS assay for small molecules that induce genotoxicity in human embryonic kidney cells expressing luciferase-tagged ATAD5 - cell viability (AID 651634; calls by dose curve; note: nearly all actives have a fitted effect of over 25% in size)
How it was run: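 15.5 hr compound or vehicle exposure of HEK293T cells expressing luciferase-tagged ATAD5 at 37C; live-cell protease activity is read by fluorescence after 30 min of CellTiter-Fluor.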

[5] = qHTS assay for small molecule disruptors of the mitochondrial membrane potential - cell viability (AID 720634; calls by dose curve;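 note: human HepG2 liver cancer cells; series mostly up to about 83 µM; nearly all actives have a fitted effect of over 20% in size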)
How it was run: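 In this qHTS format, HepG2 cells plated overnight were pinned with compound, incubated 1 hr, and assayed for ATP luminescence with CellTiter-Glo after m-MPI dye addition.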

[6] = qHTS assay for small molecule disruptors of the mitochondrial membrane potential (AID 720635); note: potency is the fitted concentration of half-maximal effect
How it was run: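 HepG2 cells (2,000/well) attached overnight at 37C, then took compound for 1 hr at 37C, 5% CO2. Mito-MPS dye was added for 30 min; fluorescence was read at 490/535 nm (monomers) and 540/590 nm (aggregates).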

[7] = qHTS assay to test for compound auto fluorescence at 590 nm (red) in HepG2 cells (AID 720674)
How it was run: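 Intrinsic compound fluorescence in the red window (Ex/Em 540/590 nm) is measured in attached HepG2 cells exposed for 1 hr, DMSO vehicle as baseline, benchmarked to Rose Bengal sodium.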

[8] = qHTS assay to test for compound auto fluorescence at 535 nm (green) in HepG2 cells (AID 720675)
[9] = qHTS assay to test for compound auto fluorescence at 460 nm (blue) in HEK293 cells (AID 720678)
How it was run: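 Blue-channel (Ex/Em 405/460 nm) intensity measured in HEK293 cultures after overnight compound exposure at 37C; signal expressed relative to triamterene. Cells plated 2,000 per well in 10% dialyzed FBS medium and allowed 4-5 hr to attach.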

[10] = qHTS assay to test for compound auto fluorescence at 590 nm (red) in HEK293 cells (AID 720679)
How it was run: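 Red-channel autofluorescence (Ex/Em 540/590 nm; Rose Bengal sodium reference) was measured after overnight 37C, 5% CO2 exposure of attached HEK293 cells, 2,000 per well in medium with 10% dialyzed FBS.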

[11] = qHTS assay to test for compound auto fluorescence at 535 nm (green) in HEK293 cells (AID 720680)
[12] = qHTS assay to test for compound auto fluorescence at 460 nm (blue) in HEK293 cell free culture (AID 720681)
How it was run: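 Test compounds were pinned into cell-free culture medium (DMEM with 10% FBS) and fluorescence was read directly at Ex/Em 405/460 nm. Signals were expressed as fluorescence equivalents of triamterene, with DMSO vehicle as control.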

[13] = qHTS assay to test for compound auto fluorescence at 535 nm (green) in HEK293 cell free culture (AID 720682)
How it was run: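 Read-out: 485/535 nm fluorescence intensity, calibrated against fluorescein. Medium only (DMEM + 10% FBS, no cells); test compound or DMSO vehicle added by pintool before plate reading.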

[14] = qHTS assay to test for compound auto fluorescence at 590 nm (red) in HepG2 cell free culture (AID 720684)
How it was run: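 Readout: intrinsic compound fluorescence at 590 nm emission after 540 nm excitation, scaled to Rose Bengal sodium. Matrix was cell-free MEM with 10% FBS; DMSO vehicle wells served as control.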

[15] = qHTS assay to test for compound auto fluorescence at 460 nm (blue) in HepG2 cell free culture (AID 720685)
How it was run: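 Cell-free plates of MEM plus 10% FBS received 23 nL compound or DMSO vehicle; blue-channel (405/460 nm) intensity scored against triamterene as reference fluorophore.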

[16] = qHTS assay to test for compound auto fluorescence at 535 nm (green) in HepG2 cell free culture (AID 720686)
[17] = qHTS assay to test for compound auto fluorescence at 460 nm (blue) in HepG2 cells (AID 720687)
How it was run: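 Cells (2,000/well in MEM with 10% FBS) attached overnight at 37 C, then were exposed to compound or DMSO for 1 hr at 37 C, 5% CO2. Fluorescence read at Ex/Em 405/460 nm, expressed as triamterene-equivalent signal.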

[18] = biological target: Glucocorticoid receptor (Homo sapiens) (UniProt P04150); test: qHTS assay to identify small molecule antagonists of the glucocorticoid receptor (GR) signaling pathway (AID 720692; active = well fitted inhibition curve with a large enough effect in the signal ratio in the repeat runs, not every such curve was filed as active; the % refers to the signal ratio; note: potency is the fitted concentration of half-maximal effect)
How it was run: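 Tox21 10K library screened in concentration-response for blockade of dexamethasone (5 nM final)-induced GRE-bla reporter activity in HeLa cells; 18 h treatment, fluorescence read.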

[19] = qHTS assay to test for compound auto fluorescence at 590 nm (red) in HEK293 cell free culture (AID 720683)
How it was run: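 Tox21 10K library compounds were pinned into cell-free DMEM with 10% FBS and fluorescence was read at excitation 540 nm. Activity is expressed as Rose Bengal sodium equivalency.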

[20] = biological target: Glucocorticoid receptor (Homo sapiens) (UniProt P04150); test: qHTS assay to identify small molecule agonists of the glucocorticoid receptor (GR) signaling pathway (AID 720691; active = well fitted activation curve with a large enough effect in the signal ratio in the repeat runs, not every such curve was filed as active; the % refers to the signal ratio)
How it was run: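 Measures GR pathway activation through a GRE-beta-lactamase reporter stably integrated in HeLa cells, with 18 h compound treatment at 37 C and fluorescence detection using a FRET substrate.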

Chain of Glucocorticoid receptor (Homo sapiens) (P04150 whole entry, looked up): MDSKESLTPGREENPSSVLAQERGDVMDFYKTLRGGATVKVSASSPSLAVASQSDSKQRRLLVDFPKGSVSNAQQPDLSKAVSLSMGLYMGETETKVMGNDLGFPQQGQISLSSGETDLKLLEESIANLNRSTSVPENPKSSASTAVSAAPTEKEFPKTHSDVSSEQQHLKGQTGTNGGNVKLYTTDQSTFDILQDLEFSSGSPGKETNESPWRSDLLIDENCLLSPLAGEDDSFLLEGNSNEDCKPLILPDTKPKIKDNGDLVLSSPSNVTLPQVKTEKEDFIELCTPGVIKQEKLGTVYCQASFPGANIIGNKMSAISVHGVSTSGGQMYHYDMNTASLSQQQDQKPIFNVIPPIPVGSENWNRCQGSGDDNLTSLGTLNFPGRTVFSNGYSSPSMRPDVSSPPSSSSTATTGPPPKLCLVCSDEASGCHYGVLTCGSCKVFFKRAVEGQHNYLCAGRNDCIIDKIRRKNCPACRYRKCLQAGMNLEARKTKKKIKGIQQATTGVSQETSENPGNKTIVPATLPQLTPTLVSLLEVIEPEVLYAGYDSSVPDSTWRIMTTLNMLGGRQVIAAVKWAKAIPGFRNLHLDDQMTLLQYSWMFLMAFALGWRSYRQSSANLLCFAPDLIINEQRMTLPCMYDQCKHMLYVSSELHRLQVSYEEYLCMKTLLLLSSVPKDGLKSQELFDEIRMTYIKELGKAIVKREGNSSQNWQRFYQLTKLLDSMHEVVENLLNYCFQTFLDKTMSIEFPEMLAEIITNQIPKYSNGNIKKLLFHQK

Structure (SMILES) | Potency [1] | Potency [2] | Potency [3] | Potency [4] | Potency [5] | Potency [6] | Potency [7] | Potency [8] | Potency [9] | Potency [10] | Potency [11] | Potency [12] | Potency [13] | Potency [14] | Potency [15] | Potency [16] | Potency [17] | Potency [18] | Potency [19] | Potency [20]
CCCCCCCCCCCCCC[N+](C)(C)C | 21.1 µM (active) | inactive | 26.6 µM (active) | inactive | inactive | 17.6 µM (active) and 13.2 µM (active) and 6.85 µM (active) | inactive | inactive | inactive | inactive | inactive | inactive | inactive | inactive | inactive | inactive | inactive | 15.5 µM (active) | – | –
OC[C@@H](O)[C@@H](O)CO | inactive | inactive | inactive | inactive | inactive | inactive | inactive | inactive | inactive | inactive | inactive | inactive | inactive | inactive | – | inactive | inactive | – | inactive | inactive
Cc1nc2n(c(=O)c1CCN1CCC(c3noc4cc(F)ccc34)CC1)CCCC2 | inactive | inactive | inactive | inactive | inactive | inactive | inactive | inactive | inactive | inactive | inactive | inactive | inactive | inactive | inactive | inactive | inactive | inactive | inactive | inactive
OC1CCCc2ccccc21 (stereo not drawn) | inactive | inactive | inactive | inactive | inactive | – | inactive | inactive | inactive | inactive | inactive | inactive | inactive | inactive | inactive | inactive | inactive | – | inactive | –
COCCOc1cc2cc(C(=O)NC3CCN(C(C)C)CC3)n(CC(=O)Nc3ccc(Cl)cn3)c2cn1 | inactive | inactive | inactive | inactive | inactive | inactive | inactive | inactive | – | inactive | inactive | inactive | inactive | inactive | inactive | inactive | inactive | inactive | – | inactive
COc1cccc(OC)c1C(=O)O | inactive | inactive | inactive | inactive | inactive | inactive | inactive | inactive | inactive | inactive | inactive | inactive | inactive | inactive | inactive | inactive | inactive | inactive | inactive | inactive
O=c1[nH]c(=O)n([C@H]2C[C@H](O)[C@@H](CO)O2)cc1F | 0.944 µM (active) | inactive | 0.211 µM (active) | inactive | inactive | inactive | inactive | inactive | – | inactive | inactive | inactive | inactive | – | inactive | inactive | inactive | inactive | inactive | –
